Measured values taken from PubChem BioAssay (EPA / NIEHS).
The source made the active and inactive calls. Rule for the calls: active = hit-call score of the fitted dose curve at least 0.9, where 1 is the maximum; inactive = score below 0.9.

Key:
Conditions in all cases: mRNA level, 48 h; actives raise or lower the signal
[1] = read-out: Interleukin 6 (IL6), IL6 (gene 3569); assay: LTEA_HepaRG_IL6: Life Technologies and Expression Analysis (LTEA) Assay for Interleukin 6 (IL6) using HepaRG (AID 2283509)
In short: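 Differentiated human HepaRG cells, plated 48 h then switched to serum-free induction medium, were exposed in duplicate for 48 h to eight half-log concentrations up to 100 uM in 0.5% DMSO. IL6 mRNA measured by qRT-PCR, normalized to ACTB/GAPDH/POLR2A.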

[2] = read-out: Interleukin 6 Receptor (IL6R), IL6R (gene 3570); assay: LTEA_HepaRG_IL6R: Life Technologies and Expression Analysis (LTEA) Assay for Interleukin 6 Receptor (IL6R) using HepaRG (AID 2283510)
In short: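 Readout is IL6R transcript level by TaqMan qRT-PCR, normalized to three housekeeping genes and fitted bidirectionally against 0.5% DMSO controls. Human HepaRG cells received chemicals for 48 h in serum-free induction medium, highest concentration 100 uM.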

[3] = read-out: Potassium channel subfamily K member 1 (KCNK1), KCNK1 (gene 3775); assay: LTEA_HepaRG_KCNK1: Life Technologies and Expression Analysis (LTEA) Assay for Potassium channel subfamily K member 1 (KCNK1) using HepaRG (AID 2283511)
In short: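 Differentiated human HepaRG cells in serum-free induction medium were exposed in duplicate for 48 h to 8 half-log concentrations up to 100 uM in 0.5% DMSO. KCNK1 mRNA was measured by TaqMan qRT-PCR, normalized to ACTB, GAPDH and POLR2A, and fitted bidirectionally versus DMSO.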

[4] = read-out: Keratin 19 (KRT19), KRT19 (gene 3880); assay: LTEA_HepaRG_KRT19: Life Technologies and Expression Analysis (LTEA) Assay for Keratin 19 (KRT19) using HepaRG (AID 2283512)
In short: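 Gene-expression endpoint in the human liver line HepaRG after 48 h exposure to up to 100 uM test chemical with 0.5% DMSO vehicle; KRT19 mRNA by qRT-PCR, analyzed bidirectionally versus DMSO.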

[5] = read-out: JUN Transcription Factor, JUN (gene 3725); assay: LTEA_HepaRG_JUN: Life Technologies and Expression Analysis (LTEA) Assay for JUN Transcription Factor using HepaRG (AID 2283513)
In short: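 Cells plated 48 h, medium switched to serum-free induction medium, then dosed 48 h (100 uM top, half-log dilutions, 0.5% DMSO). RNA isolated; JUN measured by qRT-PCR against three housekeeping genes; gain or loss fitted relative to DMSO.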

[6] = read-out: Lipase C (LIPC), LIPC (gene 3990); assay: LTEA_HepaRG_LIPC: Life Technologies and Expression Analysis (LTEA) Assay for Lipase C (LIPC) using HepaRG (AID 2283514)
In short: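 Differentiated human HepaRG cells in serum-free induction medium were exposed in duplicate for 48 h to eight concentrations (top 100 uM, half-log steps, 0.5% DMSO). LIPC mRNA was quantified by TaqMan qRT-PCR, normalized to ACTB, GAPDH and POLR2A, with bidirectional fitting versus DMSO.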

[7] = read-out: Lipoprotein lipase (LPL), LPL (gene 4023); assay: LTEA_HepaRG_LPL: Life Technologies and Expression Analysis (LTEA) Assay for Lipoprotein lipase (LPL) using HepaRG (AID 2283515)
In short: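 Differentiated human HepaRG cells in serum-free induction medium were exposed in duplicate for 48 h to eight half-log concentrations (top 100 uM) in 0.5% DMSO. LPL mRNA was quantified by TaqMan qRT-PCR, normalized to ACTB, GAPDH and POLR2A.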

[8] = read-out: MicroRNA 122 (MIR122), gene 406906; assay: LTEA_HepaRG_MIR122: Life Technologies and Expression Analysis (LTEA) Assay for MicroRNA 122 (MIR122) using HepaRG (AID 2283516); note: the transcript read is the microRNA miR-122
In short: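 HepaRG plated 48 h, switched to serum-free induction medium, then treated in duplicate for 48 h (100 uM top, half-log steps, 0.5% DMSO vehicle). RNA isolated, qRT-PCR performed, concentration-response fitted both directions relative to DMSO.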

[9] = read-out: matrix metalloproteinase-10 (MMP10), MMP10 (gene 4319); assay: LTEA_HepaRG_MMP10: Life Technologies and Expression Analysis (LTEA) Assay for matrix metalloproteinase-10 (MMP10) using HepaRG (AID 2283517)
In short: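 HepaRG, collagen I, ~100,000 cells/well; serum-free induction medium; 48 h exposure, duplicate, 8-pt half-log to 100 uM, 0.5% DMSO. Readout: TaqMan qRT-PCR, normalized to ACTB/GAPDH/POLR2A; bidirectional fit vs DMSO.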

[10] = read-out: MYC, MYC (gene 4609); assay: LTEA_HepaRG_MYC: Life Technologies and Expression Analysis (LTEA) Assay for MYC using HepaRG (AID 2283518)
In short: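 Cells are thawed, plated and cultured 48 h, then treated for 48 h with test chemicals (eight half-log concentrations from 100 uM, 0.5% DMSO vehicle). RNA is isolated and MYC expression quantified by qRT-PCR against three housekeeping genes.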

[11] = read-out: matrix metalloproteinase-3 (MMP3), MMP3 (gene 4314); assay: LTEA_HepaRG_MMP3: Life Technologies and Expression Analysis (LTEA) Assay for matrix metalloproteinase-3 (MMP3) using HepaRG (AID 2283519)
In short: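 Differentiated human HepaRG cells, plated 48 h on collagen I, were exposed in duplicate for 48 h in serum-free induction medium to eight half-log concentrations up to 100 uM in 0.5% DMSO. MMP3 mRNA was quantified by TaqMan qRT-PCR, normalised to ACTB, GAPDH and POLR2A.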

[12] = read-out: Paternally Expressed 10 (PEG10), PEG10 (gene 23089); assay: LTEA_HepaRG_PEG10: Life Technologies and Expression Analysis (LTEA) Assay for Paternally Expressed 10 (PEG10) using HepaRG (AID 2283520)
In short: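 HepaRG, 48 h post-plating → serum-free induction medium → 48 h chemical exposure (duplicate, 8-pt, max 100 uM, half-log, 0.5% DMSO) → lysis in RLT → TaqMan qRT-PCR for PEG10, ACTB/GAPDH/POLR2A normalisation.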

[13] = read-out: Protein phosphatase 2A (PPP2R4), PTPA (gene 5524); assay: LTEA_HepaRG_PPP2R4: Life Technologies and Expression Analysis (LTEA) Assay for Protein phosphatase 2A (PPP2R4) using HepaRG (AID 2283522)
In short: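 Readout is PPP2R4 transcript level by microfluidic qRT-PCR after 48 h chemical treatment of human HepaRG liver cells. Concentrations spanned 100 uM downward in half-log steps; gain or loss of signal was fitted relative to DMSO.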

[14] = read-out: Phosphatase and tensin (PTEN), PTEN (gene 5728); assay: LTEA_HepaRG_PTEN: Life Technologies and Expression Analysis (LTEA) Assay for Phosphatase and tensin (PTEN) using HepaRG (AID 2283523)
In short: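 Differentiated human HepaRG cells, plated 48 h then switched to serum-free induction medium, were exposed in duplicate for 48 h to eight half-log concentrations up to 100 uM in 0.5% DMSO. PTEN mRNA measured by TaqMan qRT-PCR, normalized to ACTB/GAPDH/POLR2A, bidirectional fit versus DMSO.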

[15] = read-out: Pyruvate Dehydrogenase Kinase 4 (PDK4), PDK4 (gene 5166); assay: LTEA_HepaRG_PDK4: Life Technologies and Expression Analysis (LTEA) Assay for Pyruvate Dehydrogenase Kinase 4 (PDK4) using HepaRG (AID 2283525)
In short: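 Differentiated human HepaRG cells, pre-cultured 48 h, were exposed in duplicate for 48 h in serum-free induction medium to eight half-log concentrations up to 100 uM in 0.5% DMSO. PDK4 mRNA was quantified by qRT-PCR, normalized to ACTB, GAPDH and POLR2A, bidirectional fitting versus DMSO.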

[16] = read-out: NAD(P)H dehydrogenase [quinone] 1 (NQO1), NQO1 (gene 1728); assay: LTEA_HepaRG_NQO1: Life Technologies and Expression Analysis (LTEA) Assay for NAD(P)H dehydrogenase [quinone] 1 (NQO1) using HepaRG (AID 2283526)
In short: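 HepaRG, 48 h post-plating → serum-free induction medium → test chemical 48 h (duplicate, 100 uM top, half-log x8, 0.5% DMSO) → RNA isolation → qRT-PCR, ACTB/GAPDH/POLR2A normalization; bidirectional curve fit vs DMSO baseline.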

[17] = read-out: Nuclear factor erythroid 2-related factor 2 (Homo sapiens) (UniProt Q16236); assay: LTEA_HepaRG_NFE2L2: Life Technologies and Expression Analysis (LTEA) Assay for Nuclear factor erythroid 2-related factor 2 (NFE2L2) Transcription Factor using HepaRG (AID 2283527);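 note: TaqMan qRT-PCR transcript level normalised to ACTB GAPDH and POLR2A housekeeping genes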
In short: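 Differentiated human HepaRG cells in serum-free induction medium were exposed for 48 h to eight concentrations (top 100 uM, half-log dilutions, 0.5% DMSO), in duplicate. NFE2L2 mRNA was quantified by TaqMan qRT-PCR, normalized to ACTB, GAPDH and POLR2A, with bidirectional fitting versus DMSO.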

[18] = read-out: succinate dehydrogenase complex iron sulfur subunit B (SDHB), SDHB (gene 6390); assay: LTEA_HepaRG_SDHB: Life Technologies and Expression Analysis (LTEA) Assay for succinate dehydrogenase complex iron sulfur subunit B (SDHB) using HepaRG (AID 2283528)
In short: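 A human HepaRG culture in serum-free induction medium received test chemicals for 48 h over an eight-point range capped at 100 uM. SDHB expression change was quantified by qRT-PCR.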

[19] = read-out: Nuclear factor NF-kappa-B p105 subunit (Homo sapiens) (UniProt P19838); assay: LTEA_HepaRG_NFKB1: Life Technologies and Expression Analysis (LTEA) Assay for Nuclear Factor Kappa B Subunit 1 (NFKB1) using HepaRG (AID 2283521);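 note: TaqMan qRT-PCR transcript normalised to ACTB GAPDH and POLR2A housekeeping genes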
In short: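 Human HepaRG cells receive eight half-log concentrations, highest 100 uM, for 48 h. NFKB1 expression is then quantified by qRT-PCR and analysed for up- or down-regulation relative to 0.5% DMSO vehicle.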

Measured: outcome

Chain of Nuclear factor erythroid 2-related factor 2 (Homo sapiens) (Q16236 whole entry, looked up): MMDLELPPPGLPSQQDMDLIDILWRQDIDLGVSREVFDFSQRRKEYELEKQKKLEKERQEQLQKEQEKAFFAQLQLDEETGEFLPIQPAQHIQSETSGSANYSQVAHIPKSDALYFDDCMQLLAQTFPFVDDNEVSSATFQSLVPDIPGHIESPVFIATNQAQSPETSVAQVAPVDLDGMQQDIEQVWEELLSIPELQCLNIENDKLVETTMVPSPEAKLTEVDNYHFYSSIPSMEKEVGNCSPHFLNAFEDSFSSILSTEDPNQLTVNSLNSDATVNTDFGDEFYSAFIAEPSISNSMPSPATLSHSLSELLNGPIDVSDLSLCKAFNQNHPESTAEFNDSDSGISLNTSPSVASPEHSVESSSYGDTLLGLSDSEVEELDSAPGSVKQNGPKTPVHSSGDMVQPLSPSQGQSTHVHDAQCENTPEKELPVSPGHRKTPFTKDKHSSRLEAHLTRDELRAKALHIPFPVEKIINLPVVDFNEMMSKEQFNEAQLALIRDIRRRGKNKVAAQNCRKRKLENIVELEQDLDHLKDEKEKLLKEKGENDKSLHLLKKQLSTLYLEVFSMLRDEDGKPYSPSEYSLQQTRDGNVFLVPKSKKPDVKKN
Chain of Nuclear factor NF-kappa-B p105 subunit (Homo sapiens) (P19838 whole entry, looked up): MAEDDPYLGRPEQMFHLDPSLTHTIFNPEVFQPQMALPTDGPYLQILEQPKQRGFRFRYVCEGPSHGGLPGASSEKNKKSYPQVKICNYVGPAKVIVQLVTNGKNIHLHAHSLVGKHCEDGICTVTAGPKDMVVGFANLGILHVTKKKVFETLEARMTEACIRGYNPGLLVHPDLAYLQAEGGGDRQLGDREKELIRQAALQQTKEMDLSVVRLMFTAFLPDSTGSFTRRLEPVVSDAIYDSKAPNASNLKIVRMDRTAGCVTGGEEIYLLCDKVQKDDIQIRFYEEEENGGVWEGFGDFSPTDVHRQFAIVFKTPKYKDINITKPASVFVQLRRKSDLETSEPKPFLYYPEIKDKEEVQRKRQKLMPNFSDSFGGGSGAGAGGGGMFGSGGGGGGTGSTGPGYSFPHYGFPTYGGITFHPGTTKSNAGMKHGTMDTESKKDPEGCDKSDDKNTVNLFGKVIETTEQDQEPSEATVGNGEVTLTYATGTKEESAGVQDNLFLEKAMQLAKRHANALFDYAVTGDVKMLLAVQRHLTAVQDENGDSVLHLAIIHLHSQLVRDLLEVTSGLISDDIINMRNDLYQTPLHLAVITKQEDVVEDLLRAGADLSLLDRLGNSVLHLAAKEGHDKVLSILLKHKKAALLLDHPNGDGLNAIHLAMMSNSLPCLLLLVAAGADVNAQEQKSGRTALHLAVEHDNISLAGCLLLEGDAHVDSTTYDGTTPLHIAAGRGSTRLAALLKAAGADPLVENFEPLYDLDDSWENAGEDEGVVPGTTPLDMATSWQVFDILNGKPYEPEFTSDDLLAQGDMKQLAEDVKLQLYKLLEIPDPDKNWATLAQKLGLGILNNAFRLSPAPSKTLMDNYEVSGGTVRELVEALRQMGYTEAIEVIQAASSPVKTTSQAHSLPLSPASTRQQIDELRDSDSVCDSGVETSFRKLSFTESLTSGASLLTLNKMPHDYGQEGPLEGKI

CCCCCCC(=O)O
not listed: [19]
inactive: all other assays above

COC(=O)CCCCC(=O)OC
not listed: [18] | [19]
inactive: all other assays above

CCCCCCCCC(=O)O
not listed: [19]
inactive: all other assays above

COc1ccc([N+](=O)[O-])cc1N
inactive: all assays above
